Measurements: PubChem BioAssay AID1159580 (chemical genetic matrix, 2015)
Where “and” joins values, the source holds several entries; their conditions need not be identical. Equal values may be shown once. Out of some 5,500 compounds screened, about 2,000 (36%) were called active. Another 18% or so got no clear call; they are omitted. Cut-off read from the data, not from the text of the source: active = normalized growth mostly below about 0.91 (no sharp cut-off); inconclusive = no clear call, values can overlap the other calls; inactive = mostly above about 0.92. The list shows a part of the results.

Experiment: chemical genetic growth profiling, strain panel (AID 1159580);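 note: tested at 20 µM; growth read once vehicle control cultures reached saturation at 30 °C; 1 = growth at the plate median or of vehicle wells; lower values mean less growth of the strain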
Settings: S. cerevisiae deletion strains, growth OD

Measured: normalized growth

COc1ccc2c(c1)[C@]13CCCC[C@H]1[C@H](C2)N(C)CC3
inactive: locus YAL021C, strain ccr4, active compounds read low 0.94 | locus YAL026C, strain drs2, active compounds read low 1 | locus YAL030W, strain snc1, active compounds read low 0.971 | locus YBL061C, strain skt5, active compounds read low 0.981 | locus YBR009C, strain hhf1, active compounds read low 0.988 | locus YBR021W, strain FUR4, active compounds read low 1.01 | locus YBR023C, strain chs3, active compounds read low 0.99 | locus YBR171W, strain sec66, active compounds read low 0.933 | locus YBR229C, strain ROT2, active compounds read low 1.01 | locus YBR231C, strain swc5, active compounds read low 0.937 | locus YBR279W, strain paf1, active compounds read low 0.998 | locus YCL011C, strain gbp2, active compounds read low 0.991 | locus YCL016C, strain dcc1, active compounds read low 1.03 | locus YCL029C, strain bik1, active compounds read low 0.988 | locus YCL061C, strain MRC1, active compounds read low 0.968 | locus YCL069W, strain vba3, active compounds read low 0.995 | locus YCR088W, strain abp1, active compounds read low 0.952 | locus YDL005C, strain med2, active compounds read low 0.97 | locus YDL035C, strain GPR1, active compounds read low 1.04 | locus YDL040C, strain nat1, active compounds read low 0.962 | locus YDL074C, strain BRE1, active compounds read low 0.993 | locus YDL101C, strain DUN1, active compounds read low 1 | locus YDL134C, strain PPH21, active compounds read low 1.03 | locus YDL185W, strain tfp1, active compounds read low 0.989 | locus YDL192W, strain arf1, active compounds read low 0.995 | locus YDR001C, strain nth1, active compounds read low 0.951 | locus YDR069C, strain doa4, active compounds read low 0.943 | locus YDR101C, strain arx1, active compounds read low 0.999 | locus YDR137W, strain rgp1, active compounds read low 0.999 | locus YDR150W, strain NUM1, active compounds read low 1.01 | locus YDR159W, strain sac3, active compounds read low 0.955 | locus YDR162C, strain NBP2, active compounds read low 1.01 | locus YDR195W, strain ref2 0.926 | locus YDR297W, strain sur2, active compounds read low 0.98 | locus YDR318W, strain mcm21, active compounds read low 0.988 | locus YDR334W, strain swr1, active compounds read low 0.909 | locus YDR335W, strain msn5, active compounds read low 0.949 | locus YDR388W, active compounds read low 0.993 | locus YDR392W, strain spt3, active compounds read low 1.03 | locus YDR502C, strain sam2, active compounds read low 0.992 | locus YEL003W, strain gim4, active compounds read low 0.966 | locus YEL037C, strain rad23, active compounds read low 0.975 | locus YEL061C, strain CIN8 (second series), active compounds read low 0.96 | locus YEL061C, strain CIN8, active compounds read low 1.01 | locus YER015W, strain faa2, active compounds read low 0.961 | locus YER016W, strain bim1, active compounds read low 1 | locus YER110C, active compounds read low 0.996 | locus YER111C, strain swi4, active compounds read low 0.978 | locus YER155C, strain BEM2 (second series), active compounds read low 0.886 | locus YER155C, strain BEM2, active compounds read low 1 | locus YER167W, strain BCK2, active compounds read low 1.01 | locus YFR010W, strain ubp6, active compounds read low 0.95 | locus YGL078C, strain dbp3, active compounds read low 0.993 | locus YGL086W, strain mad1, active compounds read low 0.993 | locus YGL167C, strain pmr1, active compounds read low 0.946 | locus YGL173C, strain kem1, active compounds read low 1 | locus YGL227W, strain vid30, active compounds read low 0.965 | locus YGL240W, strain doc1, active compounds read low 0.948 | locus YGL248W, strain PDE1, active compounds read low 0.995 | locus YGL253W, strain hxk2, active compounds read low 0.998 | locus YGR078C, strain PAC10, active compounds read low 0.996 | locus YGR135W, strain pre9, active compounds read low 0.964 | locus YGR229C, strain SMI1, active compounds read low 1.02 | locus YGR252W, strain gcn5, active compounds read low 0.973 | locus YHR013C, strain ard1, active compounds read low 0.991 | locus YHR027C, strain rpn1, active compounds read low 0.985 | locus YHR030C, strain SLT2, active compounds read low 1.01 and 1.03 | locus YHR079C, strain IRE1 (second series), active compounds read low 0.984 | locus YHR079C, strain IRE1, active compounds read low 1.03 | locus YHR094C, strain hxt1, active compounds read low 0.987 | locus YHR129C, strain ARP1, active compounds read low 1.01 | locus YHR142W, strain chs7, active compounds read low 0.987 | locus YHR200W, strain rpn10, active compounds read low 0.996 | locus YIL066C, strain RNR3, active compounds read low 1.01 | locus YIL073C, strain SPO22, active compounds read low 0.976 | locus YIL125W, strain kgd1, active compounds read low 0.987 | locus YIR030C, strain dcg1, active compounds read low 0.999 | locus YJL092W, strain hpr5, active compounds read low 0.962 | locus YJL095W, strain BCK1 (second series), active compounds read low 0.978 | locus YJL095W, strain BCK1, active compounds read low 0.966 and 1.04 | locus YJL115W, strain asf1, active compounds read low 0.95 | locus YJL129C, strain trk1, active compounds read low 0.932 | locus YJL134W, strain LCB3, active compounds read low 0.999 | locus YJL154C, strain vps35, active compounds read low 0.954 | locus YJL164C, strain tpk1, active compounds read low 1.02 | locus YJL166W, strain qcr8, active compounds read low 0.929 | locus YJL168C, strain set2, active compounds read low 0.99 | locus YJL187C, strain SWE1 (second series), active compounds read low 0.994 | locus YJR043C, strain POL32, active compounds read low 1.04 | locus YJR066W, strain TOR1, active compounds read low 0.984 | locus YJR075W, strain HOC1, active compounds read low 0.983 | locus YKL009W, strain mrt4, active compounds read low 0.99 | locus YKL068W, active compounds read low 0.993 | locus YKL085W, strain MDH1 (second series), active compounds read low 0.984 | locus YKL085W, strain MDH1, active compounds read low 0.984 | locus YKL160W, strain elf1, active compounds read low 0.97 | locus YKR001C, strain vps1, active compounds read low 0.997 | locus YKR026C, strain gcn3, active compounds read low 0.966 | locus YKR091W, strain srl3, active compounds read low 0.966 | locus YLL001W, strain dnm1, active compounds read low 0.926 | locus YLL026W, active compounds read low 0.986 | locus YLL041C, strain sdh2, active compounds read low 0.97 | locus YLR027C, strain aat2, active compounds read low 0.966 | locus YLR039C, strain RIC1, active compounds read low 1.1 | locus YLR058C, strain SHM2, active compounds read low 0.996 | locus YLR102C, strain apc9, active compounds read low 0.976 | locus YLR113W, strain HOG1, active compounds read low 1.05 | locus YLR221C, strain rsa3, active compounds read low 1.01 | locus YLR258W, strain gsy2, active compounds read low 0.997 | locus YLR262C, strain YPT6 (second series), active compounds read low 0.954 | locus YLR262C, strain YPT6, active compounds read low 1.08 | locus YLR268W, strain sec22, active compounds read low 0.988 | locus YLR320W, strain mms22, active compounds read low 1 | locus YLR330W, strain CHS5, active compounds read low 1.01 | locus YLR342W, strain FKS1 (second series), active compounds read low 0.997 | locus YLR342W, strain FKS1, active compounds read low 0.946 | locus YLR357W, strain rsc2, active compounds read low 0.958 | locus YLR370C, strain arc18, active compounds read low 0.989 | locus YLR371W, strain rom2, active compounds read low 0.993 | locus YLR384C, strain iki3, active compounds read low 0.956 | locus YLR418C, strain cdc73, active compounds read low 0.957 | locus YML016C, strain PPZ1, active compounds read low 1.01 | locus YML032C, strain rad52, active compounds read low 0.997 | locus YML120C, strain ndi1, active compounds read low 0.973 | locus YML124C, strain tub3, active compounds read low 0.997 | locus YMR058W, strain fet3, active compounds read low 0.974 | locus YMR078C, strain ctf18, active compounds read low 0.982 | locus YMR125W, strain sto1, active compounds read low 0.917 | locus YMR129W, active compounds read low 0.985 | locus YMR205C, strain PFK2, active compounds read low 0.953 | locus YMR223W, strain ubp8, active compounds read low 0.965 | locus YMR231W, strain pep5, active compounds read low 0.965 | locus YMR307W, strain GAS1, active compounds read low 1.09 | locus YNL067W, strain RPL9B, active compounds read low 0.99 | locus YNL071W, strain lat1, active compounds read low 0.982 | locus YNL153C, strain GIM3, active compounds read low 0.981 | locus YNL183C, strain NPR1, active compounds read low 0.997 | locus YNL209W, strain ssb2, active compounds read low 0.99 | locus YNL233W, strain BNI4, active compounds read low 0.982 | locus YNL248C, strain rpa49, active compounds read low 0.987 | locus YNL250W, strain rad50, active compounds read low 1.01 | locus YNL271C, strain bni1, active compounds read low 0.994 | locus YNL298W, strain CLA4, active compounds read low 0.991 | locus YNL307C, strain MCK1, active compounds read low 0.979 | locus YNL322C, strain KRE1 (second series), active compounds read low 0.93 | locus YNR049C, strain mso1, active compounds read low 0.976 | locus YNR052C, strain pop2, active compounds read low 0.992 | locus YOL012C, strain htz1 0.734 | locus YOL147C, strain pex11, active compounds read low 0.989 | locus YOR001W, strain rrp6, active compounds read low 0.953 | locus YOR061W, strain CKA2, active compounds read low 1.02 | locus YOR069W, strain VPS5, active compounds read low 1.01 | locus YOR070C, strain gyp1, active compounds read low 0.987 | locus YOR080W, strain dia2, active compounds read low 0.945 | locus YOR083W, strain WHI5, active compounds read low 0.947 | locus YOR106W, strain vam3, active compounds read low 0.939 | locus YOR136W, strain idh2, active compounds read low 0.99 | locus YOR144C, strain elg1, active compounds read low 0.99 | locus YOR184W, strain ser1, active compounds read low 0.99 | locus YOR231W, strain MKK1, active compounds read low 1.04 | locus YOR265W, strain rbl2, active compounds read low 0.967 | locus YOR270C, strain vph1, active compounds read low 0.966 | locus YOR290C, strain snf2, active compounds read low 1.01 | locus YOR316C, strain cot1, active compounds read low 0.991 | locus YPL051W, strain arl3, active compounds read low 0.985 | locus YPL078C, strain atp4, active compounds read low 0.933 | locus YPL106C, strain sse1, active compounds read low 0.944 | locus YPL240C, strain hsp82, active compounds read low 0.967 | locus YPL256C, strain CLN2, active compounds read low 1.03 | locus YPR119W, strain clb2, active compounds read low 0.981 | locus YPR141C, strain kar3, active compounds read low 0.98 | locus YPR163C, strain tif3, active compounds read low 1 | locus YPR167C, strain met16, active compounds read low 0.987 | strain wtn01, active compounds read low 0.986
